Data: paper PMC4336329 (PLoS ONE, 2015)
Among all 310,000 compounds or so, about 14,000 (4.5%) showed an effect of 50% or more. The effect is printed as a negative number. The entries come from a sample that favours strong results as a whole.

These compounds were tested against human ether-à-go-go-related gene (hERG) potassium channel (human, UniProt Q12809) (assay: primary screen, population patch clamp on CHO cells stably expressing hERG; higher = less effect of the substance).
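Note: peak tail current of the secondary pulse compared with the same well before compound.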

human ether-à-go-go-related gene (hERG) potassium channel, sequence (Q12809 whole entry, looked up): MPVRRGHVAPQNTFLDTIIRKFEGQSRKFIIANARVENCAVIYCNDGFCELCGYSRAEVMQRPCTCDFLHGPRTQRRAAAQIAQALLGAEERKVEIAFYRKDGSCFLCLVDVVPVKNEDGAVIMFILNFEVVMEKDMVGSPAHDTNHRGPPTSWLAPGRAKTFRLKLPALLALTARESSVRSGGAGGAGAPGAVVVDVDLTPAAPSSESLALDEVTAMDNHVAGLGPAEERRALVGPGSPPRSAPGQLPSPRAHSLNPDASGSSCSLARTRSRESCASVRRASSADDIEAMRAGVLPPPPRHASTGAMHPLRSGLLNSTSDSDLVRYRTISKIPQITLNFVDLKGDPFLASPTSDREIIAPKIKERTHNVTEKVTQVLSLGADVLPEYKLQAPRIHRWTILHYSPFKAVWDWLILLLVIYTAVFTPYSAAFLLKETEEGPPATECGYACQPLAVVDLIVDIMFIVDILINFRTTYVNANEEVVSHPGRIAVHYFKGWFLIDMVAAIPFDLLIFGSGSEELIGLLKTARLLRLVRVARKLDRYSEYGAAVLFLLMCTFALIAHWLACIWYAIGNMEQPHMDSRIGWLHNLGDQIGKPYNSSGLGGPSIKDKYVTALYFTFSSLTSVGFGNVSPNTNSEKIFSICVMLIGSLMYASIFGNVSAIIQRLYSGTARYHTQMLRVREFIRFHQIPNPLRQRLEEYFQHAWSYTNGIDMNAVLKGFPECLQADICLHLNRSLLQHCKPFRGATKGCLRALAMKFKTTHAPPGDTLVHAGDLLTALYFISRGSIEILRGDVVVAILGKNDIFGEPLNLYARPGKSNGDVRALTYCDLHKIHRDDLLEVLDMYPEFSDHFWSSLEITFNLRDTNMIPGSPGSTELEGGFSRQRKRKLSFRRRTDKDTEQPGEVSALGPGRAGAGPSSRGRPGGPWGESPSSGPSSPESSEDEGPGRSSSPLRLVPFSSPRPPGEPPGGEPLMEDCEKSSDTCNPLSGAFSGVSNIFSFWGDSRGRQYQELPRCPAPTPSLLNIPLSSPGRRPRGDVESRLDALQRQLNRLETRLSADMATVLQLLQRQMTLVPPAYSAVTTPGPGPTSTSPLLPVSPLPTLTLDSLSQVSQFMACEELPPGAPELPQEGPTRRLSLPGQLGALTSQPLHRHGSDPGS

SMILES | hERG current change (%, negative = inhibition) at 10uM [%]
O=C(COc1ccc(Cl)cc1)N(Cc1ccccc1)c1ccccn1 | -36
CC1=CC(C)(C)Nc2ccc(OC(=O)CN3C(=O)c4ccccc4C3=O)cc21 | 15
COc1ccc2[nH]cc(CCNS(=O)(=O)c3ccc(F)cc3)c2c1 | 4.05
CN(C)CCCNC(=O)c1cc(C(=O)c2ccc(F)cc2)c[nH]1 | -68.5
C=CCSc1nnc(NC(=O)c2cccc(S(=O)(=O)N3CCOCC3)c2)s1 | -11.1
COc1ccccc1CNC(=O)C1CCC(=O)N(CCCc2ccccc2)C1 (centres unmarked) | -9.31
CCN(CC)c1ccc2cc(-c3nc4ccccc4n3C)c(=O)oc2c1 | 22.9
Cc1cc(-c2n[nH]c(=S)n2/N=C/C=C/c2ccccc2)n[nH]1 | 6.76
CCc1ccc(NC(=O)C2CCCN(S(C)(=O)=O)C2)cc1 (centres unmarked) | 21.3
Cc1ccc2c(c1)N(CCCC(=O)Nc1cccc(C(F)(F)F)c1)C(=O)CO2 | 12.9
COCCNC(=O)C(=O)c1c(-c2ccccc2)[nH]c2ccccc12 | 1.69
Cc1nc(C)n(CC(O)COc2ccc(C(=O)c3ccccc3)cc2)n1 (centres unmarked) | -6.4
CCCC(=O)Nc1sc(C)c(C)c1C#N | 2.9
O=C(NCCCN1CCOCC1)c1ccccc1NS(=O)(=O)c1ccc(Br)cc1 | -56.1
CCOC(=O)c1ccc(N2CCN(C(=O)c3ccccc3)CC2)c(NC(=O)c2ccco2)c1 | -71.5
NC(=O)Cn1c(=O)n(C2CCCCC2)c(=O)c2c3c(sc21)CCCCC3 | -6.3
Cl.OC(c1ccccc1)(C1CCCCC1)C(CN1CCOCC1)c1ccccc1 (centres unmarked) | -12.5
Cc1cccc(C)c1OCC(O)CNS(=O)(=O)c1ccccc1C(=O)N1CCCCC1 (centres unmarked) | -10.9
O=C(Cn1cc(Cl)ccc1=O)c1ccc(Cl)cc1 | 11.7
O=C(COc1ncnc2ccccc12)N1CCN(S(=O)(=O)c2ccc(Cl)cc2)CC1 | -9.26
CCOCCOc1nc2c(c(=O)n(C)c(=O)n2C)n1CCc1ccccc1 | 0.435

SMILES | hERG current change (%, negative = inhibition) at 10uM [%]
CCCNC(=O)c1ccccc1N1CCN(CCCCN2C(=O)C3CCCCN3C2=O)CC1.Cl.O (centres unmarked) | -33.5
CC(=O)Nc1ccc(Nc2cc(C)c3ccccc3n2)cc1 | -27.4
Cc1nc2sc(C(c3ccc(Cl)cc3)N3CCN(C(=O)c4ccco4)CC3)c(O)n2n1 (centres unmarked) | -60.1
Cc1ccc(N(CCCCN2C(=O)c3ccccc3C2=O)C(=O)c2cccs2)cc1 | -67.3
O=C(CCl)N(Cc1cc(=O)[nH]c2ccccc12)c1ccccc1 | 0.288
CCn1c(CCCNC(=O)c2ccc(F)cc2)nc2ccccc21 | -41.3
OC(COc1ccccc1)CN1CCCC1 (centres unmarked) | 14.5
CCN1C(=O)C(=Cc2c(C)n(CC(=O)NCC3CCCO3)c3ccccc23)C(=O)N(CC)C1=S (centres unmarked) | 27.5
CN1CCN(CCC(=O)N/N=C/c2cc([N+](=O)[O-])ccc2O)CC1 | 1.18
CCn1cc(C(=O)NCCCN2CCCC(C)C2)c(=O)c2cc(S(=O)(=O)N3CCc4ccccc4C3)ccc21 (centres unmarked) | -75.7
CC[N+](C)(CC)CCCCOc1ccc2c(c1)C(=O)c1cc(OCCCC[N+](C)(CC)CC)ccc1-2.[I-] | 12.9
Cn1c(=O)cc2c3c(c(N4CCCCC4)ccc31)C(=O)c1ccccc1-2 | -63.2
CCOC(=O)c1[nH]c2ccc(F)cc2c1NC(=O)c1ccccc1C(=O)O | 19.4
CC1(C)CC(=O)C(C=NCCN2CCN(C3CC(=O)N(c4ccc(Cl)c(Cl)c4)C3=O)CC2)=C(O)C1 (centres unmarked) | -50.2
O=C(O)C(F)(F)F.c1cn2c(NC3CCCCC3)c(-c3ccc(SC4CCCCC4)cc3)nc2cn1 | 9.49
CCN1CCN(C(=O)c2ccc(Cl)c(S(=O)(=O)N3CCOCC3)c2)CC1 | -0.549
Cc1c(C(=O)Nc2c(C)n(C)n(-c3ccccc3)c2=O)oc2ccccc12 | 15.8
O=C(Cn1cc(C(=O)C2CC2)c2ccccc21)NCc1ccccc1 | 3.43
COc1ccc(OC)c(-c2nn(-c3ccccc3)cc2C(=O)NCC(c2cccs2)N2CCOCC2)c1 (centres unmarked) | -30.2
CCOC(=O)c1cnc2c(C)cc(C)cc2c1NCCCN1CCOCC1 | -59.7
Cc1ccc(CSc2nnc(-c3cccc(S(=O)(=O)N4CCOCC4)c3)n2CC(C)C)cc1 | -29.5

SMILES | hERG current change (%, negative = inhibition) at 10uM [%]
Cc1cc(C)n(-c2ccc(C(=O)N3CCc4ccccc43)cc2)n1 | -3.89
Cc1ccc(CCNC(=O)CNC(=S)N(Cc2ccccc2)Cc2cccnc2)cc1 | -55
CN(CC(=O)Nc1ccc(S(N)(=O)=O)cc1)C1CCCCC1 | -1.84
CC(C)c1ccc(NC(=S)NN(c2ccccc2)c2ccccc2)cc1 | 12.7
COc1cccc(OC)c1C(=O)Nc1ccccc1C(=O)N1CCOCC1 | 5.4
O=C(OCC(=O)N1CCCC1=O)c1cc(S(=O)(=O)N2CCOCC2)ccc1F | -22.5
CC1CCN(CCc2nc3ccccc3[nH]2)CC1 | -63.7
COc1ccc2c(C)c(CCC(=O)NC3CC3)c(=O)oc2c1C | 14.4
Cc1ccc(C(C)C)c(OCC(=O)N2CCN(Cc3nc4cc([N+](=O)[O-])ccc4n3C)CC2)c1 | -65.8
O=C(c1ccc(Cl)c(S(=O)(=O)N2CCCC2)c1)N1CCN(c2ncccn2)CC1 | -4.2
CCCN1CNC(=S)N(CCc2ccccc2)C1 | 8.83
COCc1c(C#N)c(NCc2cc(OC)c(OC)c(OC)c2)nc(C)c1[N+](=O)[O-] | -12.2
O=C(NCC1CCCO1)C1CCN(c2ccc(S(=O)(=O)N3CCCC3)cc2)CC1 (centres unmarked) | -4.69
O=C(NCC(c1ccco1)N1CCCC1)c1ccc(S(=O)(=O)Nc2ccccc2Cl)cc1 (centres unmarked) | -11.6
Clc1ccc(-c2nnc3sc(Cc4cccs4)nn23)cc1 | 4.77
CCN(CC)S(=O)(=O)N1CCC(C(=O)NC2CCCc3ccccc32)CC1 (centres unmarked) | -8
Cc1cc(C)cc(NC(=O)CCCN2C(=O)C(c3ccccc3)Oc3cccnc32)c1 (centres unmarked) | -1.03
CCOc1ccc(/C=C2/SC(=S)N(n3c(C)ccc3C)C2=O)cc1 | 8.78
O=C(CCc1c[nH]c2ccccc12)NCc1ccco1 | 32.4
O=C(Nc1ccccc1N1CCOCC1)c1ccc(N2CCOCC2)c([N+](=O)[O-])c1 | -20.7
COC(=O)c1c(C)nc(C)c(C(=O)OC)c1-c1ccc(OC)cc1 | -7.69

SMILES | hERG current change (%, negative = inhibition) at 10uM [%]
Cc1ccc(CNc2ncc(-c3ccccc3)n2C)o1.O=C(O)C(=O)O | -37
O=C(CN1CCOCC1)NN=C(c1ccccc1)c1ccccc1 | 20.8
CC(C)Cn1c(N)c(C(=O)COC(=O)/C=C/c2cccs2)c(=O)n(C)c1=O | -49.9
O=S(=O)(Nc1nnc(-c2ccccc2)s1)c1ccc(Cl)cc1 | 0.769
CCOC(=O)C1(CCOC)CCN(Cc2ccc(C(=O)OC)cc2)CC1 | -27.2
COc1ccc(OC)c2[nH]c(C(=O)N3CCC(C(=O)O)CC3)cc12 | 24.6
CC(C)[C@H]1C(=O)Nc2ccccc2N1C(=O)N[C@@H](Cc1ccccc1)C(=O)N[C@@H](Cc1ccccc1)C(=O)O | 5.66
Cl.O=C(c1coc2ccc(O)c(CN3CCOCC3)c12)C1CC1 | 12.3
COc1ccc(C2/C=C\CN(CC3CC3)CC(=O)N2Cc2ccc(F)cc2)cc1 (centres unmarked) | -21
CCCCNC(=O)[C@H](Cc1c[nH]c2ccccc12)NC(=O)c1ccccc1Cl | -8.26
Nc1nc(CN2CCN(Cc3ccccc3)CC2)nc(Nc2ccccc2)n1 | -66.2
CC(NC(=O)/C=C/c1ccccc1[N+](=O)[O-])C1CC2CCC1C2 (centres unmarked) | 8.42
Cc1cc(Br)cc(C)c1OCCCCN(C)C.O=C(O)C(=O)O | -54.4
C/C(=N\NC(=O)c1nnn(-c2nonc2N)c1CN1CCCCCC1)c1ccc(Br)cc1 | 24.6
CC1CCN(CCC(=O)N/N=C/c2ccc([N+](=O)[O-])cc2)CC1 | -70
c1ccc2cc(OCCN3CCCC3)ccc2c1 | -33.1
O=C(NC(=S)NCc1ccccc1)c1ccc2c(c1)OCO2 | -8.81
O=C(C1CCCC1)N1CCN(S(=O)(=O)c2ccc(F)cc2)CC1 | 15.9
O=[N+]([O-])/C(C(Cl)=C(Cl)Cl)=C(/NC1CC1)Sc1ccccc1 | 7.59
CC(=O)c1ccc(N2CCN(C(=O)CCC(=O)Nc3ccc4nc(N5CCN(C)CC5)cc(C)c4c3)CC2)cc1 | 20.3
